Experimental data published in paper PMC7826789 (International Journal of Molecular Sciences, 2021).

Tests used:
Conditions in all cases: Compound Concentration (nM):1000
SIK = test system: T1, SIK
T1 construct: gene SIK1

SLK = test system: SLK
SNARK = test system: T2, SNARK
T2 construct: gene NUAK2

SNRK = test system: SNRK
SRC = test system: SRC
SRMS = test system: SRMS
SRPK1 = test system: SRPK1
SRPK2 = test system: SRPK2
SRPK3 = test system: SRPK3
STK16 = test system: STK16
STK33 = test system: STK33
STK35 = test system: STK35
STK36 = test system: STK36
STK39 = test system: STK39
SYK = test system: SYK
SgK110 = test system: SgK110
TAK1 = test system: T3, TAK1
T3 construct: gene MAP3K7

TAOK1 = test system: TAOK1
TAOK2 = test system: TAOK2
TAOK3 = test system: TAOK3
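Also: KINOMEscan scanMAX binding as percent activity remaining versus control; lower means stronger binding.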

| Compound | Percent Control (SIK) [%] | Percent Control (SLK) [%] | Percent Control (SNARK) [%] | Percent Control (SNRK) [%] | Percent Control (SRC) [%] | Percent Control (SRMS) [%] | Percent Control (SRPK1) [%] | Percent Control (SRPK2) [%] | Percent Control (SRPK3) [%] | Percent Control (STK16) [%] | Percent Control (STK33) [%] | Percent Control (STK35) [%] | Percent Control (STK36) [%] | Percent Control (STK39) [%] | Percent Control (SYK) [%] | Percent Control (SgK110) [%] | Percent Control (TAK1) [%] | Percent Control (TAOK1) [%] | Percent Control (TAOK2) [%] | Percent Control (TAOK3) [%] |
| --- | --- | --- | --- | --- | --- | --- | --- | --- | --- | --- | --- | --- | --- | --- | --- | --- | --- | --- | --- | --- |
| NS(=O)(=O)c1ccc(N/N=C2\C(=O)Nc3ccc(C(=O)NCCc4c[nH]cn4)cc32)cc1 [GW300660X] | 100 | 100 | 6.9 | 100 | 100 | 90 | 86 | 100 | 76 | 34 | 67 | 100 | 100 | 100 | 100 | 100 | 18 | 75 | 93 | 86 |
| COc1cc(N2CCN(C(C)C)CC2)ccc1Nc1nc(Nc2ccc(F)cc2C(=O)NC[C@@H](O)CO)c2cc[nH]c2n1 [GSK1392956A] | 100 | 100 | 66 | 87 | 100 | 100 | 99 | 99 | 100 | 85 | 1.5 | 100 | 100 | 65 | 92 | 100 | 100 | 67 | 100 | 100 |
| CN(C)CCNC(=O)Nc1ccc(N(C)c2ccnc(Nc3ccc(CS(C)(=O)=O)cc3)n2)cc1.Cl [GW830900A] | 74 | 42 | 43 | 77 | 100 | 95 | 17 | 100 | 7.7 | 30 | 85 | 14 | 70 | 78 | 97 | 47 | 48 | 80 | 86 | 89 |
| Cl.O=S1CCN(Cc2ccc(-c3ccc4ncnc(Nc5ccc(OCc6ccccc6)c(F)c5)c4c3)o2)CC1 [GW576924A] | 100 | 100 | 96 | 100 | 100 | 100 | 100 | 100 | 78 | 100 | 84 | 100 | 100 | 100 | 100 | 100 | 100 | 100 | 100 | 100 |
| COc1cc(C=NNc2ncnc3c2cnn3-c2ccccc2)ccc1O [GW513184X] | 79 | 79 | 87 | 100 | 59 | 100 | 33 | 100 | 100 | 100 | 100 | 80 | 82 | 100 | 38 | 100 | 59 | 100 | 100 | 95 |
| CCc1ccc(Oc2nccc(-c3c(-c4ccc(F)cc4)ncn3C3CCNCC3)n2)cc1 [SB-242719] | 100 | 79 | 87 | 99 | 100 | 91 | 82 | 100 | 88 | 89 | 92 | 100 | 82 | 81 | 85 | 100 | 96 | 82 | 93 | 95 |
| Nc1ncnc2occ(-c3ccc(NC(=O)Nc4cc(C(F)(F)F)ccc4F)cc3)c12 [GW770249X] | 100 | 6.3 | 87 | 100 | 92 | 91 | 74 | 76 | 63 | 97 | 11 | 95 | 100 | 100 | 38 | 100 | 3.2 | 75 | 67 | 74 |
| Cl.O=C(Nc1ccc(Oc2ccc3[nH]c(NC(=O)c4ccccc4)nc3c2)cc1)Nc1cc(C(F)(F)F)ccc1F [GW709042A] | 100 | 70 | 92 | 89 | 98 | 91 | 89 | 93 | 70 | 88 | 29 | 95 | 100 | 100 | 99 | 100 | 58 | 90 | 91 | 98 |
| NS(=O)(=O)c1ccc(N/N=C2\C(=O)Nc3ccc(Cl)cc32)cc1 [GW280670X] | 100 | 100 | 91 | 100 | 100 | 100 | 97 | 100 | 88 | 84 | 95 | 100 | 100 | 100 | 98 | 100 | 81 | 95 | 100 | 100 |
| CCS(=O)(=O)c1ccc(OC)c(Nc2ncc(-c3cccc(OC)c3)o2)c1 [GW580509X] | 97 | 100 | 96 | 100 | 26 | 54 | 96 | 100 | 100 | 37 | 100 | 100 | 100 | 100 | 96 | 100 | 81 | 100 | 100 | 100 |
| NS(=O)(=O)c1ccc(N/N=C2\C(=O)Nc3ccc(-c4cnco4)cc32)cc1 [GW276655] | 77 | 86 | 49 | 55 | 83 | 73 | 100 | 100 | 76 | 46 | 100 | 99 | 100 | 88 | 100 | 73 | 32 | 86 | 95 | 98 |
| CCn1c(-c2nonc2N)nc2c(C#CC(C)(C)O)nc(OCCNC)cc21.Cl [GSK949675] | 89 | 100 | 41 | 100 | 100 | 100 | 84 | 100 | 100 | 100 | 100 | 100 | 100 | 98 | 100 | 100 | 85 | 72 | 92 | 90 |
| Cc1cc(O)cc(C)c1/C=C/c1cncc(C(N)=O)c1 [GW435821X] | 38 | 100 | 92 | 100 | 57 | 38 | 88 | 100 | 85 | 98 | 94 | 69 | 100 | 100 | 74 | 100 | 100 | 74 | 91 | 98 |
| NS(=O)(=O)c1ccc(N/N=C2\C(=O)Nc3ccc(C(=O)NCc4ccncc4)cc32)cc1 [GW300657X] | 95 | 100 | 8.9 | 100 | 100 | 93 | 89 | 6.6 | 72 | 23 | 87 | 93 | 97 | 74 | 73 | 100 | 29 | 84 | 99 | 100 |
| COc1ccc2cc(-c3c(-c4ccncc4)nc(-c4ccc(S(C)(=O)=O)cc4C)n3C)ccc2c1 [SB-633825] | 96 | 1.7 | 82 | 91 | 82 | 85 | 90 | 76 | 83 | 93 | 89 | 57 | 82 | 66 | 78 | 85 | 80 | 84 | 77 | 74 |
| COc1cc2ncnc(Nc3ccc4c(cnn4Cc4ccccc4)c3)c2cc1OC.Cl [GW282449A] | 100 | 77 | 100 | 100 | 100 | 50 | 92 | 100 | 97 | 100 | 98 | 100 | 100 | 100 | 77 | 100 | 100 | 100 | 100 | 100 |
| COc1cccc(-c2c[nH]c3c(N/N=C/c4ccncc4)ncnc23)c1 [GW814408X] | 92 | 76 | 56 | 100 | 27 | 100 | 38 | 100 | 60 | 65 | 84 | 100 | 11 | 100 | 72 | 87 | 100 | 11 | 51 | 32 |
| CC1=C(C(=O)Nc2ccc3[nH]ncc3c2)C(c2ccc3ccccc3c2)CC(=O)N1 (stereo not drawn) [GSK270822A] | 100 | 83 | 7.1 | 95 | 74 | 100 | 85 | 100 | 100 | 88 | 95 | 99 | 100 | 71 | 74 | 100 | 81 | 76 | 96 | 93 |
